Data on 69 compounds can be found in PubChem BioAssay AID652162 (Broad Institute, 2013).

In general, inhibition refers to the relative decrease from the control value, in per cent.

About 840 (0.24%) of roughly 350,000 compounds were called active. The sample holds actives, similar compounds and a random draw of the others, so the mix is not that of the screen. No stated cut-off is given here; in the data, active means inhibition above about 10%; inactive means the rest.

The target of this test is Toxin B (Clostridioides difficile) (UniProt P18177). Put plainly: TcdB glycohydrolase inhibitors, primary screen, biochemical, single point, plate reader (AID 652162). As to conditions: TcdB glycohydrolase enzymatic assay, at 9.99 µM, active compounds read high.
Sequence of Toxin B (Clostridioides difficile) (P18177 whole entry, looked up): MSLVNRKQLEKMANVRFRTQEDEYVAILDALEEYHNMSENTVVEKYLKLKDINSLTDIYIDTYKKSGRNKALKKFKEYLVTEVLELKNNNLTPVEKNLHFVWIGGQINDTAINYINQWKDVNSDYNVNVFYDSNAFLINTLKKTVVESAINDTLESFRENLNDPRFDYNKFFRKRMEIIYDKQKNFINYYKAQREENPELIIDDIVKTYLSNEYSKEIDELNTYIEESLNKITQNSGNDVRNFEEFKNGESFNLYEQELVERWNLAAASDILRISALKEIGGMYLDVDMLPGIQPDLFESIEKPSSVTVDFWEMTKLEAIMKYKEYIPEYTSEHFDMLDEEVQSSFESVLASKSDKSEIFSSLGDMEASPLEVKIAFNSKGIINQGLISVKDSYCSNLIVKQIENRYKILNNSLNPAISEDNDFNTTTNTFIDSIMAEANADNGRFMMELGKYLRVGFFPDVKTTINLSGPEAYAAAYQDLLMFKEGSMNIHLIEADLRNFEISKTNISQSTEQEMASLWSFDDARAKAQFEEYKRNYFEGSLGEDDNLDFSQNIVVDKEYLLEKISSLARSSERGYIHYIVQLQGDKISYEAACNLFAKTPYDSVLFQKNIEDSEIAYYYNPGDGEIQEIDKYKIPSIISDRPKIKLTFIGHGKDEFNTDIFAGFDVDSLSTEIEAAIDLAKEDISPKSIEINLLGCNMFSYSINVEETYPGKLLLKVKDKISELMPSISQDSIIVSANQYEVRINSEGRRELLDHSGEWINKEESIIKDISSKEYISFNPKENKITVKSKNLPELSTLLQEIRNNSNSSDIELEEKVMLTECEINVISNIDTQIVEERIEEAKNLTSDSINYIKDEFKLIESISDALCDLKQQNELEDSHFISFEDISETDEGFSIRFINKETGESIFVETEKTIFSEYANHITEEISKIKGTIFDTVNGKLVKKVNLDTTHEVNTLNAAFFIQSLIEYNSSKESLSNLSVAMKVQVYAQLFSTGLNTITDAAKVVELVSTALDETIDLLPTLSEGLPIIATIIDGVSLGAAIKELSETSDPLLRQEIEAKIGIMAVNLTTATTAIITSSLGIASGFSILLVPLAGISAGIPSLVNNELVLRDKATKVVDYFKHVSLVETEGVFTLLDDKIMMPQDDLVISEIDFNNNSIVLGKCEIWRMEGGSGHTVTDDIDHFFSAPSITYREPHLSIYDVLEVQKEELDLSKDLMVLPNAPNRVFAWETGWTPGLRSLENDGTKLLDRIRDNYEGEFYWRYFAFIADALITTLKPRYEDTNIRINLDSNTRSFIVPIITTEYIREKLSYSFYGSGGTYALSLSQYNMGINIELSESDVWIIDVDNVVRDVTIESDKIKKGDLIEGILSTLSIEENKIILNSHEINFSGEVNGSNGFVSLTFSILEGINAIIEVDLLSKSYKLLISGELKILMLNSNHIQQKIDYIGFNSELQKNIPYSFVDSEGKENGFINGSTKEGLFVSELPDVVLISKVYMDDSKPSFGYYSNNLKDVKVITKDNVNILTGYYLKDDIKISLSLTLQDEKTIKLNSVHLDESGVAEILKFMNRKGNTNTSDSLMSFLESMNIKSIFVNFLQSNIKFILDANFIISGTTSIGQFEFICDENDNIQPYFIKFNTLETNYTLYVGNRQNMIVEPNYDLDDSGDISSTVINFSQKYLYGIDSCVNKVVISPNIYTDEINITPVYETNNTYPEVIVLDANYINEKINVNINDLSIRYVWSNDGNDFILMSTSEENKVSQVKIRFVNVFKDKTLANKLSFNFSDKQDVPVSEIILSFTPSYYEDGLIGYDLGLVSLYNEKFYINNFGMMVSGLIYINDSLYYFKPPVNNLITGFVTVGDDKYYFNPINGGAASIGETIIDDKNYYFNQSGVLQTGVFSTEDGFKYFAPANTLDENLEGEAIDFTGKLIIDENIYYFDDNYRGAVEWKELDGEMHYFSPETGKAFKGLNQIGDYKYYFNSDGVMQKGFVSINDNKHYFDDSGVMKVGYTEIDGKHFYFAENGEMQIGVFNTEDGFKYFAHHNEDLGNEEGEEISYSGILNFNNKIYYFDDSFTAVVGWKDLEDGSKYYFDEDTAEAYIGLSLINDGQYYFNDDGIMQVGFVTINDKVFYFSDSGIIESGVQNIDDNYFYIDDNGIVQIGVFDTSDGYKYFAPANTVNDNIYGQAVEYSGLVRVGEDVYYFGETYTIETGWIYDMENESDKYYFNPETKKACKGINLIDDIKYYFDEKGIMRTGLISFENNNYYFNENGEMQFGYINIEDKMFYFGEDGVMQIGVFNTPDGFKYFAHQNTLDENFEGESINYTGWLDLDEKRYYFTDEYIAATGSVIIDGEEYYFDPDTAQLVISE
As to `O=C(NC1CCN(C(=S)Nc2ccc(Cl)cc2)CC1)C1CCCCC1`, the inhibition was -0.645% (inactive).
As for `O=C(c1cnccn1)N1CC(=O)N2[C@H](C1)[C@H](c1ccc(/C=C/c3ccccc3)cc1)[C@@H]2CO`, the figure is 0.636% (inactive); as for `CN(CCOc1ccccc1)Cc1nc2cc(Cl)ccc2c(=O)[nH]1`, -0.715% (inactive).
Next, `COC1=C/C(=C/c2c(N)n3nc(CC(=O)N4CCOCC4)sc3nc2=O)C=CC1=O`: 11.3% (active); `COc1ccc(C#Cc2ccc([C@H]3[C@H]4CN(C(=O)c5ccncc5)CC(=O)N4[C@H]3CO)cc2)cc1`: -0.009% (inactive); `CCCC#Cc1ccc([C@@H]2[C@@H](CO)N3C(=O)CN(C(=O)Nc4cccc(F)c4)C[C@H]23)cc1`: 0.796% (inactive).
With `O=C(C[C@@H]1C[C@@H]2c3cc(NC(=O)C4CCOCC4)ccc3O[C@@H]2[C@H](CO)O1)NCc1ccncc1`, the inhibition is 0.039% (inactive).
In the case of `Cc1cc(C)nc(Nc2n[nH]c(-c3ccccc3N)n2)n1`, the inhibition was -0.68% (inactive).
Next, `CC(C)NC(=O)Nc1ccc2c(c1)C(=O)N([C@@H](C)CO)C[C@H](C)[C@@H](CN(C)C)O2`: 0.811% (inactive).
Take `COCC(=O)Nc1ccc2c(c1)C(=O)N(C)[C@@H]1CC[C@H](CC(=O)NCCc3ccccc3)O[C@@H]1CO2`: the inhibition is -0.476% (inactive).
As for `N#C[C@H]1[C@@H](c2ccccc2C2=CCCCC2)[C@H](CO)N1C(=O)c1ccccn1`, the inhibition was -7.67% (inactive).
As for `CN(C)c1ccc(-c2nnc(-c3cccnc3)o2)cc1`, the figure is 0.383% (inactive).
`Cc1nonc1C(=O)N/N=C/c1ccc(O)cc1`: the inhibition was 5.9% (inactive).
Next, `COCc1cn(CC[C@H]2CC[C@H](NC(=O)Nc3ccc4c(c3)OCO4)[C@@H](CO)O2)nn1`: 0.036% (inactive); `COc1ccc(NC(=O)N(C)C[C@@H]2Oc3c(NC(=O)c4ccc(-c5nccs5)cc4)cccc3C(=O)N([C@H](C)CO)C[C@@H]2C)cc1`: 0.889% (inactive).
Next, `C[C@H](CO)N1C[C@H](C)[C@H](CN(C)S(=O)(=O)c2cccc(F)c2)Oc2ncc(/C=C/c3ccccc3)cc2C1=O`: 0.994% (inactive); `CN1CCN(/N=C/c2c[nH]c3ccccc23)CC1`: 12.7% (active); `Cc1noc(C)c1S(=O)(=O)Nc1ccc2c(c1)CC(=O)N([C@@H](C)CO)C[C@@H](C)[C@H](CN(C)S(=O)(=O)c1cccs1)O2`: 1.18% (inactive).
For `COc1ccc(NC(=O)N(C)C[C@H]2Oc3cc(-c4ccncc4)ccc3S(=O)(=O)N([C@@H](C)CO)C[C@H]2C)cc1`, the inhibition was 0.138% (inactive).
As for `COc1cccc2cc(C(=O)NCc3ccc(C)cc3)c(=N)oc12`, the figure is 0.357% (inactive); as for `O=C(c1ccc(N2CCOCC2)c([N+](=O)[O-])c1)N1CCN(S(=O)(=O)c2cccs2)CC1`, 3.29% (inactive); as for `O=C(C[C@@H]1CC[C@H](NC(=O)Cc2ccccn2)[C@H](CO)O1)NCCc1ccncc1`, -1.24% (inactive).
Next, `C[C@@H]1CN([C@H](C)CO)C(=O)CCCn2cc(nn2)CO[C@@H]1CN(C)C(=O)Nc1ccc(-c2cccs2)cc1`: -8.3% (inactive); `O=C(Cc1ccccn1)N[C@H]1CC[C@H](CCn2cc(-c3ccc(F)cc3)nn2)O[C@H]1CO`: -7.26% (inactive); `Cc1cccn2c(CNCC(C)Oc3cccnc3)c(C(=O)N3CCOCC3)nc12` (centres undefined): -0.924% (inactive).
With `CN1CCN(/N=C/c2ccc(C#N)cc2)CC1`, the inhibition is 0.047% (inactive).
As for `Nc1ccccc1-c1nc2ccncc2[nH]1`, the figure is 12.2% (active).
Next, `CN1C(=O)c2cc(NC(=O)Nc3ccccc3F)ccc2OC[C@H]2O[C@H](CC(=O)NCc3ccc(-c4ccccc4)cc3)CC[C@H]21`: -0.392% (inactive); `O=C(C[C@@H]1C[C@@H]2c3cc(NS(=O)(=O)c4ccc(F)cc4)ccc3O[C@@H]2[C@H](CO)O1)NCc1cc(F)ccc1F`: -0.254% (inactive); `COc1ccccc1NC(=O)N1CC(=O)N2[C@H](C1)[C@H](c1ccc(C#Cc3ccccc3)cc1)[C@@H]2CO`: 0.309% (inactive).
Turning to `C[C@@H]1CCCCO[C@@H](CN(C)C(=O)NC2CCCCC2)[C@H](C)CN([C@H](C)CO)C(=O)c2cc(NS(=O)(=O)c3ccc(Cl)cc3)ccc2O1`, the inhibition is -0.076% (inactive).
Next, `O=C(COC(=O)c1cccc(Cl)c1)Nc1ccc2[nH]c(=O)[nH]c2c1`: -0.403% (inactive); `O=C1C=CCCN1C(=O)/C=C/c1ccc(F)cc1`: 0.919% (inactive).
As for `Cc1noc(C)c1S(=O)(=O)Nc1ccc2c(c1)C(=O)N([C@@H](C)CO)C[C@H](C)[C@@H](CN(C)C)OCCCC[C@@H](C)O2`, the figure is -1.17% (inactive); as for `C[C@H](CO)N1C[C@H](C)[C@@H](CN(C)Cc2ccc(C(F)(F)F)cc2)Oc2ccc(NC(=O)CCC(F)(F)F)cc2C1=O`, 0.866% (inactive); as for `C[C@H](CO)N1C[C@H](C)[C@H](CN(C)S(=O)(=O)c2cccs2)Oc2ccc(NC(=O)Nc3ccccc3)cc2C1=O`, -11.1% (inactive).
Next, `Cc1noc(C)c1S(=O)(=O)N(C)C[C@@H]1Oc2c(NS(=O)(=O)c3cn(C)cn3)cccc2C(=O)N([C@H](C)CO)C[C@@H]1C`: -0.292% (inactive); `COCC(=O)N1C[C@H]2[C@@H](c3ccccc31)[C@@H](CO)N2C(=O)NC(C)C`: -0.399% (inactive).
As for `CCOC(=O)CNC(=O)CSc1ncccc1-c1nc2ccccc2[nH]1`, the inhibition was -7.68% (inactive).
As for `COc1ccc(NC(=O)N[C@H]2CC[C@@H](CCNC(=O)c3cc(Cl)cc(Cl)c3)O[C@H]2CO)cc1`, the inhibition is -0.154% (inactive).
Next, `C/C(=N\NC(=O)CSc1nc2ccccc2c(=O)n1-c1ccccc1C)c1cccs1`: 11.8% (active).
As for `N#Cc1ccc(OCC(=O)NC(=O)NC2CCS(=O)(=O)C2)cc1` (centres undefined), the figure is -2.43% (inactive); as for `COc1ccc(C(C)NC(=O)C23CC4CC(CC(C4)C2)C3)cc1` (centres undefined), 0.441% (inactive); as for `CCS(=O)(=O)N1CCC2(CC1)CN(S(=O)(=O)c1ccc(C)cc1)[C@H](CO)c1[nH]c3cc(OC)ccc3c12`, -1.12% (inactive).
Next, `COCC(=O)Nc1ccc2c(c1)C(=O)N(C)C[C@H](OC)[C@@H](C)CN(C(=O)c1cnccn1)[C@H](C)CO2`: 0.644% (inactive).
As to `Cc1cccn2c(CN(C)C3CCCc4ccccc43)c(C(=O)N3CCOCC3)nc12` (centres undefined), the inhibition is 11% (active).
As for `Cc1ccc(-c2cnc3c(c2)C(=O)N([C@H](C)CO)C[C@@H](C)[C@H](CN(C)Cc2ccccc2C(=O)O)O3)cc1`, the figure is 0.061% (inactive); as for `Cc1ccc(-c2ccc(=O)n(Cc3ccc(F)cc3Cl)n2)cc1`, 0.329% (inactive); as for `O=c1[nH]c(CN2CCOCC2)nc2cc(Cl)ccc12`, 11.3% (active).
As for `COCC(=O)N(C)C[C@@H]1Oc2ncc(-c3ccccc3OC)cc2C(=O)N([C@@H](C)CO)C[C@@H]1C`, the figure is -11.6% (inactive); as for `C/C=C/c1ccc([C@@H]2[C@@H](CO)N(C(=O)c3ccccc3)C23CN(C(C)=O)C3)cc1`, 1.41% (inactive); as for `O=C(NCC[C@H]1CC[C@@H](NS(=O)(=O)c2cccc(Cl)c2)[C@@H](CO)O1)c1cnccn1`, -2.69% (inactive).
Next, `COC(=O)C[C@H]1CC[C@H]2[C@@H](COc3ccc(NC(=O)C4CC4)cc3C(=O)N2C)O1`: 0.647% (inactive); `COc1ccc(C(=O)OCC(=O)Nc2ccc3[nH]c(=O)[nH]c3c2)c(OC)c1OC`: 11.5% (active).
In the case of `O=C(NNC(=O)C1CCC1)c1ccccc1`, the inhibition is 1.5% (inactive).
Next, `Cn1c(=O)[nH]c(=O)c2c1[nH]c(=S)n2Cc1ccccc1`: 20.2% (active); `CC(C)NC(=O)Nc1ccc2c(c1)C(=O)N([C@H](C)CO)C[C@H](C)[C@@H](CN(C)C)OCCCC[C@H](C)O2`: 0.315% (inactive).
Next, `Cc1noc(C)c1NC(=O)N[C@@H]1CC[C@H](CC(=O)Nc2ccccc2)O[C@H]1CO`: 2.14% (inactive).
As for `N#C[C@@H]1[C@H](c2ccccc2-c2cccc(F)c2)[C@@H](CO)N1C(=O)CN1CCOCC1`, the figure is -0.655% (inactive).
In the case of `CCS(=O)(=O)Nc1ccc2c(c1)C(=O)N(C)C[C@@H](OC)[C@@H](C)CN(C(=O)COC)[C@H](C)CO2`, the inhibition is -1.04% (inactive).
On to `CC(=O)N1CCCCN2[C@H](C1)[C@@H](c1ccc(-c3ccc(F)cc3)cc1)[C@@H]2CO`, for which the inhibition was -0.351% (inactive).
As for `CO[C@@H]1CN(C)C(=O)c2cc(NC(C)=O)ccc2OC[C@H](C)N(Cc2ccccn2)C[C@H]1C`, the figure is 0.576% (inactive); as for `O=C(N[C@H]1C=C[C@@H](CC(=O)N2CCc3ccccc3C2)O[C@@H]1CO)C1CCOCC1`, 1.24% (inactive).
Next, `CC(OC(=O)c1cccnc1Cl)C(=O)NC1CCCCC1` (centres undefined): 15.9% (active); `COc1cccc(OC)c1C(=O)NC(=S)NCc1ccco1`: 1.13% (inactive); `CCOC(=O)C1CCN(Cc2c(C(=O)N3CCOCC3)nc3c(C)cccn23)CC1`: 1.15% (inactive).
For the compound `CCc1ccc(N2CC(O)=C(c3nc4ccccc4c(=O)[nH]3)C2=N)cc1`, the inhibition is 2.4% (inactive).
Next, `C[C@@H]1CN([C@H](C)CO)C(=O)c2cc(NC(=O)Nc3cccc4ccccc34)ccc2O[C@H]1CN(C)C(=O)Nc1ccccc1`: -0.695% (inactive).
Regarding `Nc1nnn(CC(=O)N/N=C/c2ccccc2)n1`, the inhibition was 1.05% (inactive).
